Data on 18 sequences can be found in the OligoGym collection.
Further: reference of the scale not given here.

The target of one assay is MRO. Description: pooled miR-30 sensor sort-seq; sequence = guide strand. As to conditions: shRNA.
In turn, TATCATTGATGTCCTTTTCTGC registered a sensor-assay potency score (higher = more potent) of -0.559. Take TTTGATCTTCTTCACTCTGGAA: the sensor-assay potency score (higher = more potent) was -0.504.

TTTGCAAGCCTTGGCAACCTGG displayed a sensor-assay potency score (higher = more potent) of -1.05. Same read-out and setting: next, TTGATCTTCTTCACTCTGGAAG: -0.557; AAGAACTGCAGGATCTCTGGAT: 0.374; TCATCATCTAATAAAGTCCTGG: -0.176.

ATACAGTCCATACACCAGCAGG displayed a sensor-assay potency score (higher = more potent) of -1.19.

In the case of TTTCTTATACTTTCTCACCTTG, the sensor-assay potency score (higher = more potent) was -0.188. Sequence TATACTTTCTCACCTTGTCAGG displayed a sensor-assay potency score (higher = more potent) of -0.957.

As to TTGTTTTGCAAGCCTTGGCAAC, the sensor-assay potency score (higher = more potent) was -1.43. Turning to TTTTCTTATACTTTCTCACCTT, the sensor-assay potency score (higher = more potent) came to 0.132. As to TAGTGTTCCTTTGATCTTCTTC, the sensor-assay potency score (higher = more potent) was 0.466.

Another assay has as its target MRPL14. The assay is described as above. The note with it: shRNA.
Turning to TGTTGGAGTCGAATCTGGGGGT, the sensor-assay potency score (higher = more potent) is -0.258. Still for that read-out and setting: next, ATTCTTCTTATAGACATGGATG: -1.46; TTGATGGCCAGTAGTATCTGGT: -0.918; TAGTATCTGGTCGCCCACCTTG: -1.26. Regarding TTCTTATAGACATGGATGCAGC, the sensor-assay potency score (higher = more potent) was -1.01. Sequence TTGTTGGAGTCGAATCTGGGGG came in with a sensor-assay potency score (higher = more potent) of -0.711.
